# Data from ChEMBL document CHEMBL4513135, “CO-ADD screening of IQOG CSIS (Spain) compounds”.
# Values joined by “and” are separate entries in the source; they are usually repeats but may differ in a detail not shown here. Equal values may be shown once. Entries with a potency or affinity are not part of this list.
# Columns and labels:
# [1] = system: Klebsiella pneumoniae; conditions: Concentration 32 ug.mL-1, ASSAY_TEST Inhibition of Bacterial Growth, detection method Absorption (OD600), MEDIA CAMHB, plate type 384well, NBS, CORNING #3640, time 18 hr
# [2] = system: Candida albicans; conditions: 32 ug/mL
# [3] = system: Cryptococcus neoformans; conditions: Concentration 32 ug.mL-1, ASSAY_TEST Inhibition of Fungal Growth, detection method Resazurin, Absorption (OD600-OD570), plate type 384well, NBS, CORNING #3640
Structure (SMILES),Inhibition [1] [%],Inhibition [2] [%],Inhibition [3] [%],Inhibition ([1]; 32 ug/mL),Inhibition ([3]; 32 ug/mL)
Nc1ccccc1C(=O)N/N=C/c1c[nH]c2ccccc12,18.84,-0.37,0.1,,
CC1=C(CO)C(c2ccc(C#N)cc2)C(C#N)=C(N)O1 (stereo not given),10.02,5.46,-8.41,,
C#CCN(C)Cc1cc2cc(OCc3ccccc3)ccc2n1C.O=C(O)C(=O)O,16.32,2.13,-91.88,,
CN(C)c1ccc(C(=NNC(=O)c2cc3ccccc3[nH]2)c2ccc(N(C)C)cc2)cc1,-1.36,-0.9,-8.51,,
N#CCC(=C(C#N)C#N)c1ccccc1,11.23,5.35,-3.99,,
N#CC1=C(N)Oc2ccc3ccccc3c2C1,-0.19,0.68,-44.07,,
O=C(NNCCc1ccccc1)c1cc2ccccc2[nH]1,0.93,-1.59,-3.77,,
N#Cc1cc(C#N)c(NCc2ccccc2)nc1N,-14.3,1.7,5.02,,
N#CC1(Br)C(=NBr)Oc2ccc3ccccc3c2C1c1ccccc1 (stereo not given),-3,3.44,-1.83,,
O=C1OC(c2ccc([N+](=O)[O-])cc2)=NC1=Cc1ccccc1,6.09,1.83,-5.52,,
COc1ccc(CNNC(=O)c2cc3ccccc3[nH]2)cc1O,4.75,0.7,0.55,,
CC(C)C(=O)N/N=C/c1c[nH]c2ccccc12,19.59,-0.11,-5.03,,
COc1nc2nc3c(c(N)c2cc1C#N)CCCC3,13.26,2.72,-84.27,,
COc1ccc(C2c3c(nc4c(c3N)CCCC4)Oc3ccc4ccccc4c32)cc1OC (stereo not given),-20.58,2.65,0.83,,
c1ccc(CNc2ncnc3c2cnn3-c2ccccc2)cc1,-0.11,0.45,-6.46,,
COc1nc2nc3c(c(N)c2cc1C#N)CN(Cc1ccccc1)CC3,8.31,1.24,-69.67,,
C=CCNCc1cc2cc(OCCCC3CCN(Cc4ccccc4)CC3)ccc2[nH]1.O.O=C(O)C(=O)O.O=C(O)C(=O)O,-6.45,0.53,-57.95,,
C#CCNC.O=C(O)C(=O)O,9.05,4.18,-8.52,,
CC(=NNC(N)=O)c1c[nH]c2ccccc12,10.53,5.46,-5.64,,
CCC(CC)NNC(=O)c1cc2ccccc2n1C,9.15,5.89,-1.5,,
N#Cc1c(-c2ccccc2)c2ccc3ccccc3c2oc1=O,8.94,3.25,-60.47,,
O=C(Cc1c[nH]c2ccccc12)NNCc1ccccc1,1.88,0.22,-1.3,,
CCOC(=O)/C(C#N)=C\c1ccc(Cl)cc1,4.33,-0.09,-5.03,,
O=C1SC(SCc2ccccc2)=NC1=Cc1ccc2c(c1)OCO2,-9.46,1.96,-6.24,,
COC(=O)C(=Cc1ccc([N+](=O)[O-])cc1)NC(=O)c1ccccc1,11.76,0.51,-0.7,,
Cc1cnc(NC(=O)OC(C)(C)C)c(Br)c1,17.7,-0.1,-60.78,,
COc1cc(C2c3c(nc4c(c3N)CCCC4)Oc3ccc4ccccc4c32)cc(OC)c1OC (stereo not given),23.56,1.11,-4.42,,
N#CC1(Br)C(=N)Oc2ccc3ccccc3c2C1c1ccccc1 (stereo not given),,,,8.56% and 13.61%,-52.48% and -41.25%
COc1ccc2nc(Cl)c(C=O)cc2c1,,,,-0.34% and -2.5%,-8.56% and -8.89%
